Shown are actives, neighbours in structure and some others; about 2.4% of the full set was active somewhere.
D2 ag-1 = HTS Assay for Allosteric Agonists of the Human D2 Dopamine Receptor: Primary Screen for Agonists | HEK293 T-REx D2 cells, calcium flux agonist mode | activation, % at 2 µM | 0.53% of 340,000 active | AID 485358, 2010;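 active means activation over 3 SD above normal in the single-dose calcium agonist read, cut at about 30% in these data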; further: 0% is about no effect
Target sequence (P14416 whole entry, looked up): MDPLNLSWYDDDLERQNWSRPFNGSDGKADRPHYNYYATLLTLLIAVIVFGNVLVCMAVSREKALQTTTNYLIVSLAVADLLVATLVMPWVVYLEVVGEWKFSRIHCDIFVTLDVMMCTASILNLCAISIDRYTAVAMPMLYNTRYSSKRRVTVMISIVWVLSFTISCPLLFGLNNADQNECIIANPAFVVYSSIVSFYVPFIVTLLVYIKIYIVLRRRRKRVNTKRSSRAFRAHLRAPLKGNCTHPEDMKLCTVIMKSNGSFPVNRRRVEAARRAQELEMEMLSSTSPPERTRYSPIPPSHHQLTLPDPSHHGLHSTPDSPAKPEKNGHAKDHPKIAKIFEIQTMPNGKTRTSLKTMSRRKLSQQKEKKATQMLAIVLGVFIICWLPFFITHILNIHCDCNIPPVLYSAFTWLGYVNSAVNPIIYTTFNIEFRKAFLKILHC
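Tetracycline-induced HEK293 T-REx cells with force-coupled D2 receptor, plated overnight at 30 C, loaded with no-wash calcium dye. After a 10 s baseline, compound was pin-added and calcium flux read kinetically for 180 s; calcium rises flagged agonists.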
D2 ag-2 = Beta-Arrestin HTS for Positive Allosteric Modulators of the Human D2 Dopamine Receptor: Agonists; AID 624465, 2012; DiscoveRx PathHunter D2 beta-arrestin, luminescence, 90 min; 100% = 57 uM dopamine signal; 0.084% of 360,000 active; activation, % (test concentration not listed); D(2) dopamine receptor (Homo sapiens), P14416; in the data active means activation above about 40%; inconclusive means between about 15% and that limit
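Agonist mode: compounds alone added to overnight-plated D2 PathHunter cells for 90 min at 37 C, with 57 uM final dopamine (EC100) defining full response. Beta-arrestin recruitment detected by chemiluminescent reagent, read after 1 h at ambient temperature.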
D2 PAM-1 = HTS Assay for Positive Allosteric Modulators of the Human D2 Dopamine Receptor: Primary Screen for Potentiators | HEK293 T-REx D2, calcium flux, EC20 dopamine potentiation | 0.34% of 340,000 active | potentiation, % at 10 µM | D(2) dopamine receptor (Homo sapiens), P14416;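 active means potentiation over 3 SD above the plate norm, cut at about 30% in these data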; further: 0% is about no effect
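Tetracycline-induced Hek293 Trex D2 cells, force-coupled to calcium, loaded with no-wash calcium dye. Compound added with 180 s kinetic read for agonism, then EC20 dopamine and a further 180 s read for potentiation.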
D2 antagonist = HTS Assay for Allosteric Antagonists of the Human D2 Dopamine Receptor: Primary Screen for Antagonists. D(2) dopamine receptor (Homo sapiens), P14416. HEK293 TREx D2 cells, calcium flux, dopamine EC80. inhibition, % at 10 µM. 2% of 340,000 active; in the data active means inhibition above about 30%; inactive means below that, where a call was filed; further: 0% is about no effect
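Inhibition of EC80 dopamine-driven calcium flux, recorded kinetically, defines activity here; cells are a tetracycline-induced HEK293 T-REx line expressing force-coupled D2.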
D2 PAM-2 = Beta-Arrestin HTS for Positive Allosteric Modulators of the Human D2 Dopamine Receptor: Potentiators | DiscoveRx D2 beta-arrestin cells, luminescence, 90 min; 100% = 57 uM dopamine signal | potentiation, % (test concentration not listed) | 0.23% of 360,000 active; in the data active means potentiation above about 50%; inconclusive means mostly about 30% to 49%
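D2 cells co-treated with compound plus 50 nM dopamine (EC20) for 90 min at 37 deg C to detect potentiation. Beta-arrestin recruitment was read as enzyme-fragment luminescence after 1 h at ambient temperature. Full response was set by 57 uM dopamine.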
The depositor's hits bear a star; ? = inconclusive; . = not tested or not shown; ! = not confirmed by another sample.

SMILES	D2 ag-1	D2 ag-2	D2 PAM-1	D2 antagonist	D2 PAM-2
Cc1c(NS(=O)(=O)c2ccc(NC(=O)CCC(=O)O)cc2)c(=O)n(-c2ccccc2)n1C	1.2	8.0	-4.2	30.1*	-7.3
O=C(N/N=C/c1ccc(Br)s1)c1c[nH]c2ccccc12	0.8	-4.7	-24.0	34.1*	-29.1
CC(Sc1nc(=O)cc(N)n1CCc1ccccc1)C(=O)Nc1ccccc1C#N (stereo not drawn)	0.0	.	-5.6	.	.
O=C(COC(=O)c1ccc(Cl)c(S(=O)(=O)N2CCCCC2)c1)NCC1CCCCC1	-0.8	-1.4	-7.3	43.8*	-1.6
O=C(NCCc1ccc(Cl)cc1)c1cnc2sc(N3CCCCC3)nn2c1=O	0.1	.	-1.9	.	.
COc1ccc(S(=O)(=O)/C(C#N)=C/Nc2cccc(F)c2)cc1	-0.4	-1.4	1.3	-4.9	3.9
COc1ccc(-c2cn3c(n2)sc2cc(C(=O)Nc4ccc(F)cc4Cl)ccc23)cc1	-0.3	.	.	.	.
O=C(NCCS(=O)(=O)N1CCN(c2ccccc2)CC1)C1CC(=O)N(c2ccc(F)cc2)C1 (stereo not drawn)	0.5	-0.7	-6.1	32.5*	-6.3
COc1ccc(OC)c(CCNC(=O)c2nc(-c3ccc(Cl)cc3)n3c2CCCCC3)c1	-2.2	.	2.4	.	.
O=C(Nc1ccc(S(=O)(=O)N2CCCC2)cc1)c1ccc(CN2CCOCC2)cc1	2.0	-1.0	12.5	-6.3	-3.1
Fc1c(F)c(F)c(N/N=C/c2c[nH]c3ccccc23)c(F)c1F	0.2	?	13.5	-7.0	60.2*
Cc1cccc(C)c1N1C(=O)CC(N(O)c2ccccc2)C1=O (stereo not drawn)	-0.8	6.7	-5.0	-18.6	51.1*
CC(C)OC(=O)c1c(-c2ccccc2)c(-c2ccccc2)nn(C)c1=O	0.5	.	11.5	.	.
CCOc1ccc(NC(=O)CN(Cc2ccccc2)S(=O)(=O)c2ccc3nc(C)sc3c2)cc1	0.1	.	.	.	.
CCOC(=O)C(=O)NCC(c1cccnc1)N1CCN(c2ccccc2)CC1 (stereo not drawn)	-0.6	.	-10.5	.	.
CCOC(=O)c1ccc2c(c1)N(CC(=O)N1CCCC1)C(=O)C(C)(C)O2	0.2	-3.3	45.4*	-2.5	-15.4
COc1cc(/C=C2\SC(=S)N(NC(=O)c3ccc(O)cc3)C2=O)ccc1O	35.5*	-1.3	4.8	-5.8	-11.2
COc1ccc(CC(=O)Nc2cccc(-c3nnc(-c4ccccc4)o3)c2)cc1OC	0.0	13.5	18.3	5.8	54.3*
FC(F)(F)c1cccc(CN2CCN(c3ncccn3)CC2)c1	.	48.0*	.	.	?
Cc1ccc(CC(=O)Nc2ccc(F)c([N+](=O)[O-])c2)cc1C	1.6	-3.5	-7.8	42.2*	-9.0
COc1cc(OC)cc(C(=O)Nc2ccc([N+](=O)[O-])cn2)c1	0.0	4.0	-21.5	50.2*	-20.9
CCCCn1c(=O)c(C(=O)OCC)c(O)c2ccccc21	1.3	-0.4	7.7	38.4*	12.5
CCN1CCC(NC(=O)Nc2ccccc2C(=O)OC)CC1	-0.6	-0.7	-5.0	-13.0	-16.7
CCCn1c(SCC(=O)c2ccc3c(c2)OCCO3)nc2c1c(=O)n(C)c(=O)n2C	0.9	-0.4	21.2	30.9*	1.8
O=C(N1CCOCC1)n1cnc2ccccc21	-2.1	-3.4	51.4*	-6.4	1.9
SMILES	D2 ag-1	D2 ag-2	D2 PAM-1	D2 antagonist	D2 PAM-2
CCc1ccc(Nc2nc3ccccc3c3nnc(C)n23)cc1	-0.3	.	2.9	.	.
NC(=S)N=Nc1c(O)cc(O)c2[nH]c(=O)ccc12	.	?	.	.	65.6*
O=C(Nc1sc2c(c1C(=O)NCc1ccco1)CCCC2)c1cc(=O)c2cc(Cl)ccc2o1	-0.1	.	8.8	.	.
Cc1ccc(NC(=O)COc2ccc(-n3cnnn3)cc2)cc1C	0.0	1.7	18.6	41.5*	-10.0
CC(C)C[C@@H](CN)NC(=O)c1nc[nH]c1C(=O)N[C@@H](C)C(=O)CNC[C@H](C)NC(=O)c1nc[nH]c1C(=O)N[C@@H](Cc1ccccc1)C(=O)O	.	-1.7	.	.	-8.3
Cc1cc(NC(=O)CSc2cn(CCNC(=O)c3ccccc3)c3ccccc23)no1	-1.3	2.8	5.7	3.3	2.6
CC(C)CN1CCN(Cc2ccc(C#CC(C)(C)O)cc2)CC1CCO (stereo not drawn)	1.3	-2.7	6.8	33.3*	-9.5
CC1CCc2c(sc(NC(=S)NC(=O)c3ccccc3)c2C#N)C1 (stereo not drawn)	-0.7	-1.8	7.4	37.5*	-1.2
O=C(CCN1CCC(c2ccccc2)C1)c1cccs1 (stereo not drawn)	-0.2	-0.6	-23.4	10.6	-16.0
CCCCCCn1c(-c2ccco2)nc2oc3cc(OC)ccc3c(=O)c2c1=O	-0.8	-1.0	30.1*	-4.4	-8.5
CCCc1nc2ccc(NC(=O)NCCC(=O)OCC)cc2c(=O)n1Cc1cccc(Cl)c1	-0.4	-0.3	4.1	-15.6	3.1
Cc1cc(C)c(NC(=O)CSc2ncc(S(=O)(=O)c3ccc(C(C)(C)C)cc3)c(=O)[nH]2)c(C)c1	0.0	.	-1.6	.	.
COc1ccc(C(C(=O)NC(C)(C)C)N(CCc2ccc(OC)c(OC)c2)C(=O)CCC(=O)Nc2cc(C)on2)cc1 (stereo not drawn)	0.6	-5.2	.	34.5*	-2.8
Cc1cc(=O)oc2cc(OCC(=O)N3CCOCC3)ccc12	-0.1	-6.1	48.5*	1.9	-9.5
COc1ccc(OC)c(N)c1	-1.0	1.8	-9.1	-20.9	60.9*
C=C1CCN([C@@H](CC(C)C)C(=O)N2CCOCC2)S(=O)(=O)c2ccccc21	.	-0.9	.	.	-10.0
CC1CCN(CCOCCSc2ccc(Cl)cc2)CC1	-0.8	-4.4	-31.4	44.9*	-14.7
CC1Cc2ccccc2N1C(=O)CSc1nc2ccc(NC(=O)COc3ccccc3)cc2s1 (stereo not drawn)	2.9	.	-5.9	.	.
Cc1ccc(SCCC(=O)NC(C)C)cc1	1.1	-3.0	-10.9	32.2*	-8.3
CCCc1cc(C(=O)Nc2ccc(F)c(Cl)c2)no1	0.5	-4.4	-21.0	35.1*	-16.1
O=C(O)c1cc(=O)n(Cc2ccccc2)c(=O)[nH]1	0.8	-0.1	12.2	8.5	-8.4
CCOC(=O)N1CCN(C(=O)Nc2ccccc2)CC1	0.1	-2.0	-1.6	30.7*	-3.3
Cc1ccc(NC2=C(NC(=O)c3ccccc3)C(=O)c3ccccc3C2=O)cc1Cl	-2.2	10.9	2.1	13.6	65.0*

Screens (PubChem)
